We go through 16 compounds from PubChem BioAssay (NCATS).

Assay [1] addresses Cytochrome P450 3A4 (Homo sapiens) (UniProt P08684). Kind of assay: qHTS Assay for Inhibitors and Substrates of Cytochrome P450 3A4 (AID 884). Note: nearly all actives have a fitted effect of over 50% in size. Note: potency is the fitted concentration of half-maximal effect. The settings on record: recombinant CYP3A4, Luciferin-PPXE luminescence; series mostly up to 57.1 µM. In outline:
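20 nM human CYP3A4 with 25 uM Luciferin-PPXE (at KM) in 200 mM KPO4, preincubated 10 min with compound; NADPH regeneration started a 60 min RT reaction. Luciferin detected by luminescence, normalized to 57 uM ketoconazole as full inhibition.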
For orientation: qHTS replaces the single test concentration by a dilution series.

Assay [2] deals with Ubiquitin carboxyl-terminal hydrolase 1 (Homo sapiens) (UniProt O94782). Put plainly: Inhibitors of USP1/UAF1: Pilot qHTS (AID 504865). Note: nearly all actives have a fitted effect of over 35% in size. Note: potency is the fitted concentration of half-maximal effect. Particulars: purified USP1/UAF1, Ub-rhodamine cleavage fluorescence; series mostly up to 114 µM. Summed up: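 In 50mM HEPES pH 7.8 containing 0.5mM EDTA, 1mM TCEP, 0.1 mg/ml BSA and 0.01% Tween-20, 1nM USP1/UAF1 is exposed to compound for 15 min, then Ub-Rho (150nM final) is added and fluorescence is read over time.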
Ubiquitin carboxyl-terminal hydrolase 1 (Homo sapiens), sequence (O94782 whole entry, looked up): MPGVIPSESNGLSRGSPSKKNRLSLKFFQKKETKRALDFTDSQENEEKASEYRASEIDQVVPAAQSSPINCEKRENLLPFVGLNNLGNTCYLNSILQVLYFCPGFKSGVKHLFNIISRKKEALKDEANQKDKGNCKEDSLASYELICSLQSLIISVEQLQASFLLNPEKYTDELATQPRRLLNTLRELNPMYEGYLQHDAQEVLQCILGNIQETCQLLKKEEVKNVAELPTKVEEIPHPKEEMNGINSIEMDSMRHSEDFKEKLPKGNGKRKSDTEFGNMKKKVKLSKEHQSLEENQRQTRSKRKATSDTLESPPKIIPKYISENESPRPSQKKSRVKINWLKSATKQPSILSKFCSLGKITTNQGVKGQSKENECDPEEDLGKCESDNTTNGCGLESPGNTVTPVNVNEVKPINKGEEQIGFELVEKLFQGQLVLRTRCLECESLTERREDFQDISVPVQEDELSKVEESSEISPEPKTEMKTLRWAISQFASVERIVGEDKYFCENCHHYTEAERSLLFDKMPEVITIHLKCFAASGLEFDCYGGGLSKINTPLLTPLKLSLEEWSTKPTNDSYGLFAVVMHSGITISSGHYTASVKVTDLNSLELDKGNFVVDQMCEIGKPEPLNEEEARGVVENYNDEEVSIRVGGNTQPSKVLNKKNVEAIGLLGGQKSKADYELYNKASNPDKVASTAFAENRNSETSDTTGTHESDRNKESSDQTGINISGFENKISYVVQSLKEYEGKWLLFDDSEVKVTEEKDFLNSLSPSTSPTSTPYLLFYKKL

Assay [3] is described as follows: qHTS profiling for inhibitors of Plasmodium falciparum proliferation (AID 504749).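 For activity, negative = inhibition: 0% = DMSO vehicle and full inhibition = artemisinin control.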 For all read-outs here: nearly all actives have a fitted effect of over 60% in size. Note: potency is the fitted concentration of half-maximal effect. The settings on record: P. falciparum in erythrocytes, SYBR Green DNA, 72 h; for activity, negative = inhibition: at 28.7 µM (top of the series). Summed up: (§1)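 P. falciparum-infected erythrocytes (0.3% parasitemia, 2.5% hematocrit final) were exposed to compounds for 72 h at 37 C in 5% CO2, then lysed with SYBR Green buffer overnight at room temperature; parasite DNA fluorescence was normalized to artemisinin and DMSO controls.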

The subject of another assay is AA1029. The assay is described as above. Particulars: P. falciparum in erythrocytes, SYBR Green DNA, 72 h; series mostly up to 28.7 µM. In outline: as §1
In a further assay the test system is ATS189. The description is as above. The settings on record: P. falciparum in erythrocytes, SYBR Green DNA, 72 h; series mostly up to 28.7 µM. In outline:
as §1

Another assay deals with CP185. The assay is described as above. The settings on record: P. falciparum in erythrocytes, SYBR Green DNA, 72 h; series mostly up to 28.7 µM. Summed up:
as §1

Another assay concerns CP201. The description is as above. Particulars: P. falciparum in erythrocytes, SYBR Green DNA, 72 h; series mostly up to 28.7 µM. In outline: as §1
The next assay concerns CP238. The assay is described as above. The settings on record: P. falciparum in erythrocytes, SYBR Green DNA, 72 h; series mostly up to 28.7 µM. Summed up: as §1
A further assay has as its system CP252. Described as above. The settings on record: P. falciparum in erythrocytes, SYBR Green DNA, 72 h; series mostly up to 28.7 µM. Summed up: as §1
Another assay relates to CP265. The description is as above. Particulars: P. falciparum in erythrocytes, SYBR Green DNA, 72 h; series mostly up to 28.7 µM. Summed up: as §1
Another assay deals with CP286. The description is as above. Particulars: P. falciparum in erythrocytes, SYBR Green DNA, 72 h; series mostly up to 28.7 µM. Summed up:
as §1

The next assay relates to CP305. Described as above. Particulars: P. falciparum in erythrocytes, SYBR Green DNA, 72 h; series mostly up to 28.7 µM. Summed up: as §1
The test system of the next assay is CP325. The assay is described as above. Particulars: P. falciparum in erythrocytes, SYBR Green DNA, 72 h; series mostly up to 28.7 µM. Summed up: as §1
Another assay has as its system DFO2036. The assay is described as above. Particulars: P. falciparum in erythrocytes, SYBR Green DNA, 72 h; series mostly up to 28.7 µM. Summed up:
as §1

The next assay has as its system FAB9. The description is as above. The settings on record: P. falciparum in erythrocytes, SYBR Green DNA, 72 h; series mostly up to 28.7 µM. Summed up:
as §1

For another assay, the system named is PC15. Described as above. Particulars: P. falciparum in erythrocytes, SYBR Green DNA, 72 h; series mostly up to 28.7 µM. In outline: as §1
The next assay concerns PC49. The assay is described as above. The settings on record: P. falciparum in erythrocytes, SYBR Green DNA, 72 h; series mostly up to 28.7 µM. In outline: as §1
A short description of assay [4]: Confirmation and Secondary Assay for Modulators of Hemoglobin Beta Chain Splicing at IVS2 654 locus (AID 910).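 Note: per-well total GFP intensity by laser scanning cytometry after 2-day treatment; % of control where 0% means no effect.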 The settings on record: HeLa EGFP-654 splicing reporter, GFP fluorescence, 48 h; series mostly up to 46.1 µM. In outline: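 HeLa cells stably carrying EGFP interrupted by mutant beta-globin IVS2-654 intron (CMV-driven) were treated with compound for 2 days at 37C; corrected splicing was scored as total peak GFP intensity per well (488 nm excitation, 500-520 nm emission).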

The nature of assay [5]: Confirmation and Secondary Assay for Modulators of Hemoglobin Beta Chain Splicing at IVS2 705 locus (AID 930).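 Note: HeLa cells stably expressing the EGFP-705 splicing reporter; % of control where 0% means no effect.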 The settings on record: HeLa EGFP-705 splicing reporter, GFP fluorescence, 48 h; series mostly up to 46.1 µM. Summed up:
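HeLa cells stably carrying EGFP interrupted by mutant beta-globin IVS2-705 intron (CMV-driven) were seeded at 500 cells/well, treated next day with compound for 2 days at 37C; corrected splicing restores EGFP, read as total peak GFP intensity per well.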

A number with no mark means an inactive call. Records with an inconclusive call do not appear. Calls of active or inactive are those of the source. Calls come from the whole dose curve; as a rule, active = well fitted curve in the direction sought with a large enough effect; inconclusive = small, poorly fitted or top-dose-only effect, or another doubt; inactive = no such curve, though single readings can be large; an effect the other way counts as inactive or inconclusive. Numbered stars: 1 amine (or outer) side, 2 acyl side, 3 side chain; on linkers, the order of the positions; unused ones are H or OH. Bridge positions count the residues as written; N and C are the ends. Square brackets hold non-standard residues; d marks the D form. Peptide text beside a SMILES is read from it. * marks the point of attachment. ξ: configuration not given here. ΔAla(Z-3-ureido) = NC(=O)N/C=C(\N)C(=O)O; X2 = NC1=NC(O)CC(C(N[*:1])C(=O)[*:2])N1; ξβ3hOrn = NCCCC(N)CC(=O)*; Orn = NCCC[CH](N)C(=O)O; Dap = NC[CH](N)C(=O)O

Cytochrome P450 3A4 (Homo sapiens), sequence (P08684 whole entry, looked up): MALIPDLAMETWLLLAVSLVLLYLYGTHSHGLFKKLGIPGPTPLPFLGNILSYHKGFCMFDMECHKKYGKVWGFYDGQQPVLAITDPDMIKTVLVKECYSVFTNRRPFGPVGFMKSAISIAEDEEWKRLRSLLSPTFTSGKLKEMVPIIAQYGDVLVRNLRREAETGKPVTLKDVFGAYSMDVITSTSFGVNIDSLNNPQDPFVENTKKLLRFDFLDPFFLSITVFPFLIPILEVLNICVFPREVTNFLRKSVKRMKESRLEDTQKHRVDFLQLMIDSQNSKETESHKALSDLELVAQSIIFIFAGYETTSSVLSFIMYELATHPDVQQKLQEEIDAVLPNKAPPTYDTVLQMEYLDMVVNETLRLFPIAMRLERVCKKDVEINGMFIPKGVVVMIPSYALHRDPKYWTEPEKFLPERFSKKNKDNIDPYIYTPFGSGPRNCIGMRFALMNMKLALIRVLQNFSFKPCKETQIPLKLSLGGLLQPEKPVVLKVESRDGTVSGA

In the case of `COc1cc(OC)c2c(c1)OC(c1ccccc1)CC2=O` (stereo not given), the Potency in [1] is 12.6 µM (active). The Potency result in [2] is “inactive”.

In the case of `CC(N)C(=O)NCC(=O)NC1CSSCC(C(=O)O)NC(=O)C(CO)NC(=O)C(C(C)O)NC(=O)C(Cc2ccccc2)NC(=O)C(C(C)O)NC(=O)C(CCCCN)NC(=O)C(Cc2c[nH]c3ccccc23)NC(=O)C(Cc2ccccc2)NC(=O)C(Cc2ccccc2)NC(=O)C(CC(N)=O)NC(=O)C(CCCCN)NC1=O` (stereo not given), the activity, negative = inhibition in assay [3] (parasite line A) is 12%; in [3] (parasite line B) it was 4.8%. The Potency entry in the assay on AA1029, in the assay on ATS189, in the assay on CP185, with CP201, in the assay with CP238 and with CP252 was “inactive” each time. Besides, the Potency result in the assay on CP265, in the assay on CP286, in the assay on CP305, in the assay on CP325, in the assay on DFO2036 and in the assay on FAB9 was “inactive” each time. Moreover, the Potency result with PC15 and with PC49 was “inactive” in each case.

Consider `C[C@H]1[C@H]2CC[C@H]3C4CC=C5C[C@@H](N(C)C)CC[C@]5(C)C4CC[C@]23CN1C` (stereo not given in full), for which the Potency result in assay [1] and in assay [2] was “inactive” in each case.

Consider `Cn1cc(O)nc1NC(=O)Nc1cccc(Cl)c1`, for which the Potency result (in assay [2]; in the assay on AA1029; with ATS189; with CP185; in the assay on CP201; in the assay on CP238) was “inactive” throughout. Also, the Potency result in the assay on CP252, in the assay with CP265, in the assay on CP286, with CP305, in the assay on CP325 and in the assay on DFO2036 was “inactive” each time. For the same compound, the Potency result with FAB9, in the assay on PC15 and in the assay with PC49 was “inactive” each time. Also, the activity, negative = inhibition in assay [3] (parasite line A) is -22.2%; in assay [3] (parasite line B), -22.3%.

For `C=CC1=C(C(=O)O)N2C(=O)[C@@H](NC(=O)C(N=O)c3csc(N)n3)[C@H]2SC1` (stereo not given in full), the Potency result (in assay [2]; in the assay with AA1029; in the assay on ATS189; with CP185; in the assay with CP201; with CP238) was “inactive” throughout. In addition, the Potency entry with CP252, with CP265, in the assay with CP286, in the assay with CP305, with CP325 and in the assay on DFO2036 was “inactive” throughout. In addition, the Potency result with FAB9, in the assay with PC15 and with PC49 was “inactive” each time. Moreover, the activity, negative = inhibition in assay [3] (parasite line A) was 6.56%; in assay [3] (parasite line B), 16.7%.

For `COC(=O)CCC(C)C1CCC2C3C(C[C@H](O)C12C)C1(C)CC[C@@H](O)CC1C[C@H]3O` (stereo not given in full), the Potency entry in [2] was “inactive”.

As for `O=c1cc(-c2ccc(O)cc2)oc2cccc(O)c12`, the Potency in assay [1] is 0.794 µM (active). In addition, the Potency result in [2] was “inactive”.

For `COc1ccc(-c2nc3ccc(C4=C(C)CC(=O)NN4)cc3[nH]2)cc1`, the activity, negative = inhibition in assay [3] (parasite line B) was -13%. Also, the Potency entry with AA1029, in the assay with ATS189, with CP185, with CP201, with CP238 and in the assay with CP252 was “inactive” throughout. Besides, the Potency result in the assay with CP265, with CP286, in the assay on CP305, in the assay on CP325, with DFO2036 and in the assay with FAB9 was “inactive” throughout. Also, the Potency result with PC15 and in the assay on PC49 was “inactive” in each case.

For the compound `O=C1CC(c2ccccc2O)Oc2ccc(O)cc21` (stereo not given), the Potency result in [2] was “inactive”.

For the compound `COc1ccc2c(c1OC)C(Cc1ccccc1)N1CCc3cc4c(cc3C1=C2)OCO4` (stereo not given), the Potency in assay [1] was 0.199 µM (active); in assay [2], 39.8 µM (active).

Take `Nc1nc2c(c(=O)[nH]1)N=C(CNc1ccc(C(=O)NC(CCC(=O)O)C(=O)O)cc1)CN2` (stereo not given): the Potency result in assay [1] and in assay [2] was “inactive” throughout.

As for `CC(C)CC1NC(=O)C(CCCN)NC(=O)C(C(C)C)NC(=O)C2CCCN2C(=O)C(Cc2ccccc2)NC(=O)C(CC(C)C)NC(=O)C(CCCN)NC(=O)C(C(C)C)NC(=O)C2CCCN2C(=O)C(Cc2ccccc2)NC1=O` (stereo not given) (cyclo(FPV[Orn]LFPV[Orn]L); configuration not given here), the Potency result in [1] and in assay [2] was “inactive” throughout. Besides, the result in assay [4] and in assay [5] was inactive. In addition, the Potency in assay [3] (parasite line A) is 1.3 nM (active); in assay [3] (parasite line B) it was 1.3 nM (active); in the assay with AA1029, 0.9 nM (active); in the assay with ATS189, 2.2 nM (active); in the assay on CP185, 2.8 nM (active); in the assay with CP201, 3.4 nM (active). The Potency in the assay with CP238 was 1.6 nM (active); in the assay on CP252, 1.3 nM (active); with CP265, 1.1 nM (active); in the assay with CP286 it was 0.8 nM (active); in the assay with CP305 it was 1.9 nM (active); in the assay on CP325, 1.1 nM (active). The Potency is 2.8 nM (active) with DFO2036, 10 nM (active) in the assay on FAB9, 5.6 nM (active) with PC15 and 7.1 nM (active) in the assay with PC49.

As to `CC[C@H](/C=C/[C@@H](C)[C@H]1CC[C@H]2C3CC=C4C[C@@H](O)CC[C@]4(C)C3CC[C@]12C)C(C)C` (stereo not given in full), the Potency result in [1] and in assay [2] was “inactive” in each case.

As to `O=C(/C=C/c1ccc(O)cc1)c1c(O)cc(O)cc1O`, in [1], the Potency was 7.94 µM (active). Moreover, the Potency result in [2] was “inactive”.

In the case of `NCCCC(N)CC(=O)NC1CNC(=O)C(C2CC(O)N=C(N)N2)NC(=O)/C(=C/NC(N)=O)NC(=O)C(CO)NC(=O)C(CO)NC1=O` (stereo not drawn) (ξβ3hOrn-[Dap]SS[ΔAla(Z-3-ureido)][X2]; lactam 1-C; configuration not given here), the Potency result (in assay [2]; with AA1029; with ATS189; in the assay with CP185; with CP201; in the assay with CP238) was “inactive” in each case. The Potency entry in the assay on CP252, in the assay on CP265, in the assay on CP286, in the assay on CP305, in the assay on CP325 and with DFO2036 was “inactive” throughout. The Potency entry with FAB9, with PC15 and in the assay on PC49 was “inactive” each time. The activity, negative = inhibition in assay [3] (parasite line A) is 5.91%; in [3] (parasite line B), 6.39%.

Consider `O=C(O)c1ccccc1-c1c2cc(Br)c(=O)c(Br)c-2oc2c(Br)c(O)c(Br)cc12`, for which the Potency result (in [2]; in the assay on AA1029; with ATS189; in the assay on CP185; in the assay with CP201; in the assay on CP238) was “inactive” each time. Also, the Potency result in the assay with CP252, in the assay on CP265, in the assay with CP286, with CP305, in the assay with CP325 and in the assay on DFO2036 was “inactive” in each case. In addition, the Potency result in the assay with FAB9, in the assay on PC15 and with PC49 was “inactive” in each case. The activity, negative = inhibition was 7.94% in assay [3] (parasite line A) and -13.6% in [3] (parasite line B).
